# Source: PubChem
# Shown is part of a subset that was picked to be rich in hits.
# Pf apPOL block – Pf-apPOL inhibitors, biochemical, fluorescence | AID 1794808, 2022 | Recombinant Pf-apPOL, molecular beacon fluorescence, 1.5 h | inhibition, % at 10 µM | actives 0.25% (n = 210,000) | Plasmodium falciparum apicoplast DNA polymerase (apPOL)
# mHTT CaM bind – mutant huntingtin-calmodulin interaction inhibitors – biochemical, AlphaScreen, primary screen; inhibition, % at 15 µM; AlphaScreen His-mHTT/GST-CaM binding, luminescence; actives 3.6% (n = 190,000); AID 1671202, 2021;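 further: 0% = both proteins with DMSO and 100% = one protein alone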
# Target sequence (P42858 whole entry, looked up, stated change not applied): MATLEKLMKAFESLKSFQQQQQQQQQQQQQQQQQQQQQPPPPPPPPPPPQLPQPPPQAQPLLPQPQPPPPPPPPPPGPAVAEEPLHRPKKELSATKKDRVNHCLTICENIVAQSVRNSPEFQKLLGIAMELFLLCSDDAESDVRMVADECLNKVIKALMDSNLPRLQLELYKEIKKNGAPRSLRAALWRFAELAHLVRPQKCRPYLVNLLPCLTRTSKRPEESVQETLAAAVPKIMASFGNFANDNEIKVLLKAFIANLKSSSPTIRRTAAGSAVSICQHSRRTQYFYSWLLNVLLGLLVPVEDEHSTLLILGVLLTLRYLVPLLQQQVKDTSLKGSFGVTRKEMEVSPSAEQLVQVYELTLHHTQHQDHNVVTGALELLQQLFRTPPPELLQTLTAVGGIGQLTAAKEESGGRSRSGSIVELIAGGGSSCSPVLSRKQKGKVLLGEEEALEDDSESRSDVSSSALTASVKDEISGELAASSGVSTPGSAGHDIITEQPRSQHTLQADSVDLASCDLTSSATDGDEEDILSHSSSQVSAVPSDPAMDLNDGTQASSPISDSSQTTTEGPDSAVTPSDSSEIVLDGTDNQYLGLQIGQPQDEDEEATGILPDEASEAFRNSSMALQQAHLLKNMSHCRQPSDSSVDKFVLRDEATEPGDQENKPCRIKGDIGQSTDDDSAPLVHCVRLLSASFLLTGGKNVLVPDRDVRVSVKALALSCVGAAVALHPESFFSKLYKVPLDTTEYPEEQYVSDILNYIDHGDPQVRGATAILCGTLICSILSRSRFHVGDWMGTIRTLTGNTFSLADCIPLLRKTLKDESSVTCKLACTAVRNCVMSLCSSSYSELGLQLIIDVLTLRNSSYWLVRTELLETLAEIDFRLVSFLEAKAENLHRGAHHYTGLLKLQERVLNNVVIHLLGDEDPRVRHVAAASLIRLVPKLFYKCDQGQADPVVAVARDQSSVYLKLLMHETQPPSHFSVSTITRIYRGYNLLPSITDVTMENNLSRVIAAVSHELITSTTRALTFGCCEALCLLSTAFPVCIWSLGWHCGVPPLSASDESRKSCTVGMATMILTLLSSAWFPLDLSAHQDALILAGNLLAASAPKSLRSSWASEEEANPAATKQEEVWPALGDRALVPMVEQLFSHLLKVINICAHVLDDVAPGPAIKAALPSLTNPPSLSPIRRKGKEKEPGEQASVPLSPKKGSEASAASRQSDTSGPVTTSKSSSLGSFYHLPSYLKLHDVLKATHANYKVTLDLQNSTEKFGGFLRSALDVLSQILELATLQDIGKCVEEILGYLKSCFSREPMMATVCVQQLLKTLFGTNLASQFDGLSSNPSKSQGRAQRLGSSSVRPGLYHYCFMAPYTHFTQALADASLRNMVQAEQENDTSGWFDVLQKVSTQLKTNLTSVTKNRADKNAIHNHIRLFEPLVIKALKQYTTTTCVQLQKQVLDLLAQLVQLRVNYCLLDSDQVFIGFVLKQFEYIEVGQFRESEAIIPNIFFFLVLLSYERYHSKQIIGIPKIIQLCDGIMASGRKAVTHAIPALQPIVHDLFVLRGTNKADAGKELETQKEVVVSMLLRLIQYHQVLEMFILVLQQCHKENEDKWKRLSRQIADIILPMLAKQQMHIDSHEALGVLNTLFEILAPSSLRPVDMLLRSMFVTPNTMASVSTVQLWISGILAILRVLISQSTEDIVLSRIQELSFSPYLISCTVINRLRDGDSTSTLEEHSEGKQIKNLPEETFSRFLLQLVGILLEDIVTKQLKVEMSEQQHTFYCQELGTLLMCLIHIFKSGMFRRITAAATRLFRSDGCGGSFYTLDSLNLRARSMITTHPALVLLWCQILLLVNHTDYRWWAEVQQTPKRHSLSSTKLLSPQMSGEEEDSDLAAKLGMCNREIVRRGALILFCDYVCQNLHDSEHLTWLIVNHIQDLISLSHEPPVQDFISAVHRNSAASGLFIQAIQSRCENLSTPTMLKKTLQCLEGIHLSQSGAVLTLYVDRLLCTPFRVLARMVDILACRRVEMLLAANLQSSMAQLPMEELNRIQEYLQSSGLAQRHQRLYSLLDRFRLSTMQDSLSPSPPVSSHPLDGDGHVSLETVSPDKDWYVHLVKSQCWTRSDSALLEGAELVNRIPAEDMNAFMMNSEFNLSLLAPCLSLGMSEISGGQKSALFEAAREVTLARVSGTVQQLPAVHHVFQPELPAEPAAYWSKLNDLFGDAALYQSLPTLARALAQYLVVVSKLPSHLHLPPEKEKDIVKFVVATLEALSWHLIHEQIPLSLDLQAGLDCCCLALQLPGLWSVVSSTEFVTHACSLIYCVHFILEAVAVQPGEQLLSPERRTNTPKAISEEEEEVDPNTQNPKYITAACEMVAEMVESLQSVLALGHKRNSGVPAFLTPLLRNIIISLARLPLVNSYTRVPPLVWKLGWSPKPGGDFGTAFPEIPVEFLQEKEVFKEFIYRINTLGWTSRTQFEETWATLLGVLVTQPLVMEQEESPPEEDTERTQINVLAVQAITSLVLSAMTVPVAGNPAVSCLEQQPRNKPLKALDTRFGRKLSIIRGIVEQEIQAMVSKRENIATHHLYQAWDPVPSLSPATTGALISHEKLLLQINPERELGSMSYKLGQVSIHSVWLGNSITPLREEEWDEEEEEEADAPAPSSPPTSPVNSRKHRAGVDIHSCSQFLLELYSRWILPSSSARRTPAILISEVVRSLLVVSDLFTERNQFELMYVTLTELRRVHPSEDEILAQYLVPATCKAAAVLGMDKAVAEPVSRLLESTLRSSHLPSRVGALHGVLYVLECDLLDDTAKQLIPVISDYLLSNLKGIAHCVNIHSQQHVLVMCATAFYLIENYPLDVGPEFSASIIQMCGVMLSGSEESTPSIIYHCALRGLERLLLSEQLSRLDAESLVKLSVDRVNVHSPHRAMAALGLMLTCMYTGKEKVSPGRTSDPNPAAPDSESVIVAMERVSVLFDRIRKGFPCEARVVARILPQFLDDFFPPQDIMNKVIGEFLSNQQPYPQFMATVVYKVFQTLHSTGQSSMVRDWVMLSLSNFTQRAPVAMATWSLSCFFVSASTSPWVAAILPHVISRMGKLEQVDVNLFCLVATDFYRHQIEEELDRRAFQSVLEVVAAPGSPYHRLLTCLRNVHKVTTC
# The depositor's hits bear a star; · = no result shown; ! = a repeat was not active. No stated cut-off is given here; in the data, active means inhibition above about 50%; inactive means the rest.
SMILES,Pf apPOL block,mHTT CaM bind
CC(=O)Nc1cccc(N2CC(C(=O)Nc3ccc(C)cc3C)CC2=O)c1 (stereo unspecified),0,10
CCc1ccccc1NC(=O)C1CC(c2cc(OC)c(OC)c(OC)c2)=NO1 (stereo unspecified),-3,0
O=C(Nc1ccccn1)c1nc(-c2ccc(Cl)cc2)n2c1CCCCC2,1,1
O=C(CC1CCCCC1)Nc1c2c(nn1-c1ccc(Cl)cc1)CS(=O)(=O)C2,24,-1
CCOc1ccc(-c2n[nH]c(C)c2-c2ccc(F)cc2)c(O)c1,1,24
CCCN1C(=O)C(=O)c2cc(Br)ccc21,-68,25
CCCc1cc(C2CCCN2C(=O)c2ccc3c(c2)OCO3)no1 (stereo unspecified),0,-4
COc1cc(O)c(C(CCN2CCOCC2)c2ccc(N(C)C)cc2)c(OC)c1 (stereo unspecified),-7,58*
CC(Sc1nc2c(cnn2-c2ccccc2)c(=O)[nH]1)c1ccccc1 (stereo unspecified),3,8
O=C1C(=O)N(Cc2ccc(F)cc2)c2ccc(Br)cc21,-1,70*
CC(=O)Nc1nc(-c2ccc(C)cc2)c(-c2ccccc2)s1,0,34
O=[N+]([O-])C(=C1SCCS1)C(Sc1ccccc1)=C(Cl)Cl,-13,40
Cn1cc(C2=CCN(C(=O)NCc3cccc(F)c3)CC2)c2cccnc21,-5,50*
Cc1ccc(C)c(CN2C(=O)NC3(CCN(C(=O)Cc4ccccc4Cl)CC3)C2=O)c1,0,7
CC(C)C(=O)NC(c1ccc(Cl)cc1Cl)c1ccc2cccnc2c1O (stereo unspecified),-66,96*
O=C1c2ccccc2-c2onc3ccc(N4CCOCC4)c1c23,-1,17
COc1ccccc1CNS(=O)(=O)c1cc(C(=O)Nc2ccccc2Cl)ccc1F,4,1
COc1ccc(C(CC(=O)N2CCCC(C)C2)c2c(O)cc(OC)cc2OC)cc1 (stereo unspecified),-7,15
Cc1scc2nc(C(=O)NCc3cccc(F)c3)nc(N3CCCC3)c12,-9,65*
Nc1c(C(=O)Nc2ccc(Cl)cc2Cl)sc2[nH]c(=O)c(C(=O)O)cc12,6,7
COc1ccc(-c2nc3cccnc3n2C2CCN(C(=O)Nc3cccc(C)c3)C2)cc1 (stereo unspecified),-2,62*
COc1ccc(Nc2nnc(-c3ccc(C)c(S(N)(=O)=O)c3)c3ccccc23)cc1C(N)=O,-6,54*
CCCN(C)C(=O)C1CCN(c2cncnc2N2CCOCC2)CC1,-6,4
O=C(Oc1ccc2c(c1)OC(=Cc1cccnc1)C2=O)c1ccc(Br)cc1,2,76*
O=C(Cc1cccs1)N1CCc2nc3cc(-c4ccccc4Cl)[nH]n3c(=O)c2C1,25,52*
SMILES,Pf apPOL block,mHTT CaM bind
O=C1C(=O)N(CCN2CCOCC2)C(c2cccc([N+](=O)[O-])c2)C1=C(O)c1ccc(Cl)cc1 (stereo unspecified),-1,1
CC1CC(C)CN(c2cc(NCCCC(=O)O)c3c4c(onc24)-c2ccccc2C3=O)C1 (stereo unspecified),0,65*
CCOc1ccc(-c2c(C#N)c(N)nc(SCC(=O)c3ccc(O)c(O)c3)c2C#N)cc1,-8,69*
Cc1ccc(NS(=O)(=O)c2cccc3c2C(=O)c2ccccc2C3=O)c(C)c1,-5,57*
O=c1nc(/C=C/c2ccc(-c3cccc(Cl)c3)o2)cc(C(F)(F)F)[nH]1,-6,91*
CS(=O)(=O)N1CC(C(=O)Nc2ccc3c(c2)OCCO3)C2(CCCCC2)C1 (stereo unspecified),5,12
OC12CC3CC(C1)C(Nc1ccccc1)C(C3)C2 (stereo unspecified),0,-1
O=C(Cc1c[nH]c2ccccc12)N(CC1CCCO1)C1(C(=O)NC2CCCC2)CCCCC1 (stereo unspecified),-7,67*
COCCN1C(=O)c2ccccc2C(C(=O)N(C)c2ccc(C(C)C)cc2)C1c1ccc(F)cc1 (stereo unspecified),-2,57*
COc1ccc(OC)c(NS(=O)(=O)c2ccc(-c3ccccc3)cc2)c1,-9,40
C=CCc1cccc(C=Nc2ccc(Br)cc2)c1O,-3,1
c1ccc(Nc2nc(-c3ccccc3)[n+](-c3ccccc3)s2)cc1,-8,22
COc1ccc(OC)c(C2C(C#N)=C(N)N(c3ncn[nH]3)C3=C2C(=O)CCC3)c1 (stereo unspecified),-3,-5
CS(=O)(=O)N1CCc2ccc(NC(=O)Nc3ccc(Cl)cc3)cc21,-1,-6
CCOc1ccccc1NC(=O)Nc1ccc(CC(=O)NC(C)(C)CO)cc1,-3,4
COc1ccc(C2CC(=O)C3=C(C2)Nc2ccccc2NC3c2cc(Cl)c(O)c(OC)c2)cc1 (stereo unspecified),-17,23
Cc1cc(F)ccc1NC(=O)c1ccc(-c2cncnc2)nc1,0,4
Cc1ccc2nc(-c3ccc(NC(=O)c4c(O)c5cccc6c5n(c4=O)CC6)cc3)sc2c1,-1,5
Cc1ccc(C2=C/C(=C\c3ccccc3C)C(=O)O2)cc1,0,-37
CC(C)=CCn1c(N2CCCCCC2)nc2c1c(=O)[nH]c(=O)n2C,0,12
CCn1c(N2CCC(C(=O)NCc3cccs3)CC2)cc(=O)n(C)c1=O,-3,62*
COc1nccnc1NS(=O)(=O)c1ccc(NC(=O)c2ccccc2Cl)cc1,-8,18
COc1ccc(-c2nnc(C)c(NCc3ccccc3)n2)cc1,-4,41
CN(C)c1ccc(C(NC(=O)Cc2ccccc2)c2ccc3cccnc3c2O)cc1 (stereo unspecified),0,41
Cc1c(O)ccc2c(CN3CCC(C)CC3)cc(=O)oc12,-6,-2
SMILES,Pf apPOL block,mHTT CaM bind
COc1cccc(/C=C2\C(=O)NN(c3ccc(C)c(Cl)c3)C2=O)c1OCC#N,-4,28
Cc1noc(COC2CCCN(C(=O)NCc3ccccc3)C2)n1 (stereo unspecified),-6,-19
Cc1ccc(NC(=O)c2ccc(N(CCO)CCO)c([N+](=O)[O-])c2)cc1Cl,-4,26
Cc1ccc(C2=NN(C(=O)CCC(=O)O)C(c3ccc(Br)cc3)C2)cc1 (stereo unspecified),72*,11
COc1ccc(OC)c(CNc2ccc(F)c(Cl)c2)c1,-1,30
O=C(NCc1ccc(F)cc1Cl)c1cn2c(n1)CCCC2,-1,-4
CCOC(=O)C1CCc2sc(NC(=O)C3CN(c4nc5ccccc5s4)C3)nc21 (stereo unspecified),-2,40
COc1ccc(S(=O)(=O)Nc2ccc(F)c(F)c2)cc1,10,-10
CCOc1cccc2c1OC(c1cccc(OC)c1)N1N=C(c3ccco3)CC21 (stereo unspecified),-20,28
Cc1ccc(NC(=O)c2cc3n(n2)C(C(F)(F)F)CC(c2ccco2)N3)c(C)c1 (stereo unspecified),-5,-8
CCC(=O)N(C)CC(=O)N1N=C(c2ccc(C)c(C)c2)CC1c1ccc(F)cc1 (stereo unspecified),-6,72*
O=C(CN1CCc2ccccc2C1C(=O)N1CCCCC1)Nc1ccc(Cl)cc1F (stereo unspecified),-2,-6
CCNC(=O)N1CCCC1c1nc2cc(-c3ccc(N(C)C)cc3)ccc2o1 (stereo unspecified),-3,84*
Cc1ccc(NC(=O)Cn2nc(N(C)C)c3ccccc3c2=O)cc1Cl,-1,80*
CCOc1cc(/C=C2\C(=O)NN(c3ccc(C)c(C)c3)C2=O)cc(Cl)c1OCC,-2,63*
Cc1nc(-c2cccnc2)nc2c1CCC(=O)N2CCC1=CCCCC1,5,57*
O=C(Nc1nnc(C2CC2)o1)c1ccc(S(=O)(=O)N2CCCc3ccccc32)cc1,-116,67*!
COc1cccc2cc(C(=O)Nc3nc(-c4ccc(Cl)cc4)cs3)c(=O)oc12,-1,2
Cc1ccc(-c2ccc(C=C3C(=O)OC(C)(C)OC3=O)o2)cc1,4,7
CN1C(=O)C(C)(C)COc2ccc(NC(=O)C34CC5CC(CC(C5)C3)C4)cc21,-3,16
